Experimental data published in PubChem BioAssay AID1159580 (chemical genetic matrix, 2015).
Out of some 5,500 compounds screened, about 2,000 (36%) were called active. Not shown: some 18% with an inconclusive outcome. Cut-off read from the data, not from the text of the source: active = normalized growth mostly below about 0.91 (no sharp cut-off); inconclusive = no clear call, values can overlap the other calls; inactive = mostly above about 0.92. This is one part of the list.

Experiment: chemical genetic growth profiling, strain panel (AID 1159580);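 note: tested at 20 µM; growth read once vehicle control cultures reached saturation at 30 °C; 1 = growth at the plate median or of vehicle wells; lower values mean less growth of the strain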
Settings: S. cerevisiae deletion strains, growth OD

Measured: normalized growth

O=C1c2ccccc2C(=O)c2c(O)c(O)cc(O)c21
active: locus YAL021C, strain ccr4, active compounds read low 0.105 | locus YAL026C, strain drs2, active compounds read low 0.209 | locus YAL030W, strain snc1, active compounds read low 0.471 | locus YBL061C, strain skt5, active compounds read low 0.403 | locus YBR009C, strain hhf1, active compounds read low 0.415 | locus YBR023C, strain chs3, active compounds read low 0.35 | locus YBR171W, strain sec66, active compounds read low 0.541 | locus YBR231C, strain swc5, active compounds read low 0.228 | locus YBR279W, strain paf1, active compounds read low 0.478 | locus YCL011C, strain gbp2, active compounds read low 0.436 | locus YCL016C, strain dcc1, active compounds read low 0.492 | locus YCL061C, strain MRC1, active compounds read low 0.503 | locus YCL069W, strain vba3, active compounds read low 0.426 | locus YCR088W, strain abp1, active compounds read low 0.548 | locus YDL005C, strain med2, active compounds read low 0.114 | locus YDL040C, strain nat1, active compounds read low 0.639 | locus YDR001C, strain nth1, active compounds read low 0.583 | locus YDR069C, strain doa4, active compounds read low 0.22 | locus YDR137W, strain rgp1, active compounds read low 0.136 | locus YDR159W, strain sac3, active compounds read low 0.475 | locus YDR195W, strain ref2 0.766 | locus YDR297W, strain sur2, active compounds read low 0.47 | locus YDR334W, strain swr1, active compounds read low 0.206 | locus YDR335W, strain msn5, active compounds read low 0.386 | locus YDR392W, strain spt3, active compounds read low 0.164 | locus YEL003W, strain gim4, active compounds read low 0.392 | locus YEL037C, strain rad23, active compounds read low 0.421 | locus YEL061C, strain CIN8 (second series), active compounds read low 0.494 | locus YER015W, strain faa2, active compounds read low 0.323 | locus YER016W, strain bim1, active compounds read low 0.505 | locus YER111C, strain swi4, active compounds read low 0.223 | locus YER155C, strain BEM2 (second series), active compounds read low 0.248 | locus YFR010W, strain ubp6, active compounds read low 0.412 | locus YGL167C, strain pmr1, active compounds read low 0.212 | locus YGL173C, strain kem1, active compounds read low 0.193 | locus YGL227W, strain vid30, active compounds read low 0.627 | locus YGL240W, strain doc1, active compounds read low 0.383 | locus YGL253W, strain hxk2, active compounds read low 0.262 | locus YHR013C, strain ard1, active compounds read low 0.293 | locus YHR027C, strain rpn1, active compounds read low 0.268 | locus YHR030C, strain SLT2, active compounds read low 0.183 | locus YHR079C, strain IRE1, active compounds read low 0.202 | locus YHR142W, strain chs7, active compounds read low 0.242 | locus YJL092W, strain hpr5, active compounds read low 0.529 | locus YJL095W, strain BCK1 (second series), active compounds read low 0.121 | locus YJL095W, strain BCK1, active compounds read low 0.192 | locus YJL115W, strain asf1, active compounds read low 0.431 | locus YJL129C, strain trk1, active compounds read low 0.396 | locus YJL154C, strain vps35, active compounds read low 0.489 | locus YJL164C, strain tpk1, active compounds read low 0.339 | locus YJL166W, strain qcr8, active compounds read low 0.327 | locus YJL187C, strain SWE1, active compounds read low 0.434 | locus YJR066W, strain TOR1, active compounds read low 0.174 | locus YKL160W, strain elf1, active compounds read low 0.507 | locus YKR026C, strain gcn3, active compounds read low 0.665 | locus YKR091W, strain srl3, active compounds read low 0.648 | locus YLL001W, strain dnm1, active compounds read low 0.39 | locus YLL026W, active compounds read low 0.444 | locus YLL041C, strain sdh2, active compounds read low 0.584 | locus YLR027C, strain aat2, active compounds read low 0.435 | locus YLR113W, strain HOG1, active compounds read low 0.199 | locus YLR221C, strain rsa3, active compounds read low 0.414 | locus YLR258W, strain gsy2, active compounds read low 0.455 | locus YLR262C, strain YPT6 (second series), active compounds read low 0.141 | locus YLR320W, strain mms22, active compounds read low 0.266 | locus YLR342W, strain FKS1, active compounds read low 0.443 | locus YLR357W, strain rsc2, active compounds read low 0.534 | locus YLR370C, strain arc18, active compounds read low 0.293 | locus YLR384C, strain iki3, active compounds read low 0.401 | locus YML120C, strain ndi1, active compounds read low 0.334 | locus YMR058W, strain fet3, active compounds read low 0.33 | locus YMR125W, strain sto1, active compounds read low 0.699 | locus YMR129W, active compounds read low 0.557 | locus YMR205C, strain PFK2, active compounds read low 0.356 | locus YMR231W, strain pep5, active compounds read low 0.296 | locus YNL071W, strain lat1, active compounds read low 0.306 | locus YNL183C, strain NPR1, active compounds read low 0.159 | locus YNL209W, strain ssb2, active compounds read low 0.252 | locus YNL248C, strain rpa49, active compounds read low 0.336 | locus YNL322C, strain KRE1 (second series), active compounds read low 0.424 | locus YNR049C, strain mso1, active compounds read low 0.489 | locus YOR001W, strain rrp6, active compounds read low 0.446 | locus YOR070C, strain gyp1, active compounds read low 0.439 | locus YOR080W, strain dia2, active compounds read low 0.435 | locus YOR083W, strain WHI5, active compounds read low 0.399 | locus YOR106W, strain vam3, active compounds read low 0.193 | locus YOR231W, strain MKK1, active compounds read low 0.197 | locus YOR265W, strain rbl2, active compounds read low 0.447 | locus YOR270C, strain vph1, active compounds read low 0.165 | locus YOR290C, strain snf2, active compounds read low 0.282 | locus YPL051W, strain arl3, active compounds read low 0.168 | locus YPL078C, strain atp4, active compounds read low 0.344 | locus YPL106C, strain sse1, active compounds read low 0.491 | locus YPL240C, strain hsp82, active compounds read low 0.497 | locus YPL256C, strain CLN2, active compounds read low 0.228
